Data taken from PubChem BioAssay (EPA / NIEHS).
Some structures have more than one record in an assay (separate samples or runs), and their calls can disagree. Activity calls are given as the source filed them. How the source made its calls: active means hit-call score of the fitted dose curve at least 0.9, where 1 is the maximum; inactive means score below 0.9.

Legend:
[1] = read-out: Plasminogen activator inhibitor-1 (PAI1), SERPINE1 (gene 5054); experiment: BSK_MyoF_PAI1: BioMAP Diversity Plus: MyoF Assay for Plasminogen activator inhibitor-1 (PAI1) Biomarker Activity (AID 2284256); conditions: primary human lung fibroblasts
Method in brief: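 MyoF lung fibroblasts, human primary; compound 24 h; PAI-1 ELISA; positive-direction fit vs DMSO baseline; parallel SRB total-protein staining for cytotoxicity.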

[2] = read-out: Interleukin-8 (IL8), CXCL8 (gene 3576); experiment: BSK_MyoF_IL8: BioMAP Diversity Plus: MyoF Assay for Interleukin-8 (IL8) Biomarker Activity (AID 2284261); conditions: primary human lung fibroblasts
Method in brief: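 Lung fibroblasts (human primary) → chemical exposure → 24 h → IL-8 measured by ELISA. Signal increase scored versus DMSO control.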

[3] = read-out: Decorin, DCN (gene 1634); experiment: BSK_MyoF_Decorin: BioMAP Diversity Plus: MyoF Assay for Decorin Biomarker Activity (AID 2284265); conditions: primary human lung fibroblasts
Method in brief: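 ELISA readout of decorin, 24 h post-dosing; primary human lung fibroblast (MyoF) culture; gain-of-signal fit vs DMSO baseline.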

[4] = BSK_MyoF_SRB: Viability Assessment in the BioMAP Diversity Plus: MyoF Assay (AID 2284267); conditions: primary human lung fibroblasts;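 further: total protein by SRB absorbance in parallel cultures as cytotoxicity measure; cells assessed 24 h after compound addition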
Method in brief: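 Human lung fibroblasts, 24 h after chemical dosing; total protein measured by 0.1% sulforhodamine B staining after 10% TCA fixation, read at 560 nm, fitted relative to DMSO baseline.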

[5] = read-out: Matrix Metallopeptidase 1 (MMP1), MMP1 (gene 4312); experiment: BSK_MyoF_MMP1: BioMAP Diversity Plus: MyoF Assay for Matrix Metallopeptidase 1 (MMP1) Biomarker Activity (AID 2284268); conditions: primary human lung fibroblasts
Method in brief: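 Cells: human lung fibroblasts. Exposure: 24 h chemical dosing. Detection: ELISA for MMP1. Analysis: upward fitting against DMSO negative control.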

[6] = read-out: TIMP metallopeptidase inhibitor 1 (TIMP1), TIMP1 (gene 7076); experiment: BSK_MyoF_TIMP1: BioMAP Diversity Plus: MyoF Assay for TIMP metallopeptidase inhibitor 1 (TIMP1) Biomarker Activity (AID 2284269); conditions: primary human lung fibroblasts
Method in brief: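 ELISA read-out of TIMP-1 from primary human lung fibroblast cultures 24 h after compound dosing; gain of signal relative to DMSO vehicle baseline defines activity.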

[7] = read-out: Interferon-inducible T-cell alpha chemoattractant (ITAC), CXCL11 (gene 6373); experiment: BSK_hDFCGF_ITAC: BioMAP Diversity Plus: hDFCGF Assay for Interferon-inducible T-cell alpha chemoattractant (ITAC) Biomarker Activity (AID 2284251); conditions: primary human foreskin fibroblasts
Method in brief: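 Fibroblasts (human foreskin, primary) are treated with chemical, cultured 24 h, then assayed for I-TAC by ELISA. Overt toxicity is checked in parallel cultures by sulforhodamine B staining of total protein at the same time point.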

[8] = read-out: Plasminogen activator inhibitor-1 (PAI1), SERPINE1 (gene 5054); experiment: BSK_KF3CT_PAI1: BioMAP Diversity Plus: KF3CT Assay for Plasminogen activator inhibitor-1 (PAI1) Biomarker Activity (AID 2284252); conditions: primary human keratinocytes with fibroblasts
Method in brief: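 Human keratinocyte/foreskin fibroblast co-culture dosed for 24 h; PAI-1 measured by ELISA, fitted in positive direction against DMSO baseline. Parallel SRB total-protein staining (0.1% SRB, 560 nm) assesses overt cytotoxicity.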

[9] = read-out: Intercellular Adhesion Molecule 1 (ICAM1), ICAM1 (gene 3383); experiment: BSK_BE3C_ICAM1: BioMAP Diversity Plus: BE3C Assay for Intercellular Adhesion Molecule 1 (ICAM1) Biomarker Activity (AID 2284278); conditions: primary human bronchial epithelial cells;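 further: cell-surface ICAM-1 protein level quantified by ELISA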
Method in brief: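 Primary human bronchial epithelial cells in BE3C system, 24 h after chemical dosing; cell-surface ICAM-1 measured by ELISA relative to DMSO. Parallel SRB staining (0.1% SRB after 10% TCA fixation, read at 560 nm) assessed cytotoxicity.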

[10] = read-out: Interferon-inducible T-cell alpha chemoattractant (ITAC), CXCL11 (gene 6373); experiment: BSK_BE3C_ITAC: BioMAP Diversity Plus: BE3C Assay for Interferon-inducible T-cell alpha chemoattractant (ITAC) Biomarker Activity (AID 2284279); conditions: primary human bronchial epithelial cells
Method in brief: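 ELISA read-out of I-TAC after 24 h chemical dosing of human lung primary bronchial epithelial cells; gain-of-signal fit vs DMSO baseline. Parallel SRB total-protein staining (0.1% SRB, 10% TCA fixation, 560 nm) assessed cytotoxicity.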

[11] = read-out: Interleukin-8 (IL8), CXCL8 (gene 3576); experiment: BSK_BE3C_IL8: BioMAP Diversity Plus: BE3C Assay for Interleukin-8 (IL8) Biomarker Activity (AID 2284280); conditions: primary human bronchial epithelial cells
Method in brief: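 IL-8 signal gain, normalised to DMSO vehicle, was scored after a 24 h chemical exposure of primary human bronchial epithelial cells, with detection by ELISA.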

[12] = read-out: Epidermal growth factor receptor (EGFR), EGFR (gene 1956); experiment: BSK_BE3C_EGFR: BioMAP Diversity Plus: BE3C Assay for Epidermal growth factor receptor (EGFR) Biomarker Activity (AID 2284281); conditions: primary human bronchial epithelial cells
Method in brief: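 Compound is added to human bronchial epithelial cells, cells incubate 24 h, then EGFR is detected by ELISA. Values reflect positive-direction fitting relative to DMSO.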

[13] = read-out: KRT18 (gene 3875); experiment: BSK_BE3C_Keratin818: BioMAP Diversity Plus: BE3C Assay for Keratin 818 Biomarker Activity (AID 2284282); conditions: primary human bronchial epithelial cells
Method in brief: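 Primary human bronchial epithelial cells treated 24 h; Keratin 8/18 quantified by ELISA, fit relative to DMSO. Cytotoxicity tracked in parallel cultures by sulforhodamine B total-protein staining.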

[14] = read-out: Matrix Metallopeptidase 9 (MMP9), MMP9 (gene 4318); experiment: BSK_BE3C_MMP9: BioMAP Diversity Plus: BE3C Assay for Matrix Metallopeptidase 9 (MMP9) Biomarker Activity (AID 2284283); conditions: primary human bronchial epithelial cells
Method in brief: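 ELISA read-out of MMP-9 after 24 h compound exposure of human lung bronchial epithelial primary cells (BE3C). Fit in gain direction vs DMSO negative control; total protein by SRB in parallel cultures flagged overt cytotoxicity.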

[15] = read-out: Plasminogen activator inhibitor-1 (PAI1), SERPINE1 (gene 5054); experiment: BSK_CASM3C_PAI1: BioMAP Diversity Plus: CASM3C Assay for Plasminogen activator inhibitor-1 (PAI1) Biomarker Activity (AID 2284284); conditions: primary human coronary artery smooth muscle cells;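 further: PAI-1 protein level measured by ELISA 24 h after dosing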
[16] = read-out: Intercellular Adhesion Molecule 1 (ICAM1), ICAM1 (gene 3383); experiment: BSK_hDFCGF_ICAM1: BioMAP Diversity Plus: hDFCGF Assay for Intercellular Adhesion Molecule 1 (ICAM1) Biomarker Activity (AID 2284287); conditions: primary human foreskin fibroblasts
Method in brief: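 Primary human foreskin fibroblasts (hDFCGF system) dosed with chemical; ICAM-1 quantified by ELISA at 24 h relative to DMSO. Parallel SRB total-protein staining to assess overt cytotoxicity.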

[17] = read-out: TIMP metallopeptidase inhibitor 2 (TIMP2), TIMP2 (gene 7077); experiment: BSK_hDFCGF_TIMP2: BioMAP Diversity Plus: hDFCGF Assay for TIMP metallopeptidase inhibitor 2 (TIMP2) Biomarker Activity (AID 2284289); conditions: primary human foreskin fibroblasts
Method in brief: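 Primary human foreskin fibroblasts in the hDFCGF system, dosed for 24 h; TIMP-2 level measured by ELISA, fitted in the positive direction against DMSO; cytotoxicity checked in parallel by sulforhodamine B total protein staining.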

[18] = read-out: Thrombomodulin, THBD (gene 7056); experiment: BSK_LPS_Thrombomodulin: BioMAP Diversity Plus: LPS Assay for Thrombomodulin Biomarker Activity (AID 2284296); conditions: primary human HUVEC with PBMC
Method in brief: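 Human umbilical vein endothelial cells co-cultured with PBMC and stimulated with LPS; cell-surface thrombomodulin measured by ELISA 24 hours after compound. Gain or loss versus DMSO; cytotoxicity checked by SRB staining in parallel cultures.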

Measured: AC50

CC1CCC(C(C)CS)CC1S (centres undefined)
active: [1] 8.22 µM | [2] 11.1 µM | [3] 10.1 µM | [4] 9.53 µM | [6] 11.1 µM
inactive: [5]

CC(=O)[C@H]1CC[C@H]2[C@@H]3CC=C4C[C@@H](O)CC[C@]4(C)[C@H]3CC[C@]12C
active: [8] 3.88 µM
inactive: [7] | [8] | [9] | [10] | [11] | [12] | [13] | [14] | [15] | [16] | [17] | [18]

C[C@H]1C[C@@H]2[C@H]([C@@H](O)C[C@@]3(C)[C@H]2CC[C@]3(O)C(=O)CO)[C@@]2(C)C=CC(=O)C=C12
inactive: [7] | [8] | [9] | [10] | [11] | [12] | [13] | [14] | [15] | [16] | [17] | [18]

Nc1cc([N+](=O)[O-])ccc1O
inactive: [7] | [8] | [9] | [10] | [11] | [12] | [13] | [14] | [15] | [16] | [17] | [18]

OC[C@H]1O[C@H](O[C@]2(CCl)O[C@H](CCl)[C@@H](O)[C@@H]2O)[C@H](O)[C@@H](O)[C@H]1Cl
inactive: [7] | [8] | [9] | [10] | [11] | [12] | [13] | [14] | [15] | [16] | [17] | [18]

Cc1ccc2n[nH]nc2c1
inactive: [1] | [2] | [3] | [4] | [5] | [6]

CCc1c(C)cc(N)c(CC)c1N
inactive: [1] | [2] | [3] | [4] | [5] | [6]

OC1OC[C@@H](O)[C@H](O)[C@H]1O (some centres undefined)
inactive: [7] | [8] | [9] | [10] | [11] | [12] | [13] | [14] | [15] | [16] | [17] | [18]

CCCCC(CC)COCCC#N (centres undefined)
inactive: [1] | [2] | [3] | [4] | [5] | [6]

CC(=O)/C=C/C1=C(C)CCCC1(C)C
inactive: [1] | [2] | [3] | [4] | [5] | [6]

C=CCOC(=O)CCC1CCCCC1
inactive: [7] | [8] | [9] | [10] | [11] | [12] | [13] | [14] | [15] | [16] | [17] | [18]

CC[Si](OC(C)=O)(OC(C)=O)OC(C)=O
inactive: [7] | [8] | [9] | [10] | [11] | [12] | [13] | [14] | [15] | [16] | [17] | [18]
active: [14] 6.87 µM

O=C1CCCCCCCCCCCCCCO1
active: [5] 20 µM
inactive: [1] | [2] | [3] | [4] | [6]

BrC1CCC(Br)C(Br)CCC(Br)C(Br)CCC1Br (centres undefined)
active: [5] 3.29 µM
inactive: [1] | [2] | [3] | [4] | [6]

CNC[C@H](O)c1cccc(O)c1
inactive: [1] | [2] | [3] | [4] | [5] | [6]

CC(=O)OCCC(C)CC(C)(C)C (centres undefined)
inactive: [7] | [8] | [9] | [10] | [11] | [12] | [13] | [14] | [15] | [16] | [17] | [18]

Cc1cc(C2(c3cc(C)c(O)cc3C)OS(=O)(=O)c3ccccc32)c(C)cc1O
inactive: [7] | [8] | [9] | [10] | [11] | [12] | [13] | [14] | [15] | [16] | [17] | [18]

O=C(O)C[C@H](O)C[C@H](O)/C=C/c1c(C2CC2)nc2ccccc2c1-c1ccc(F)cc1
inactive: [3] | [6]
active: [1] 5 µM | [2] 1.1 µM | [4] 3.1 µM | [5] 0.498 µM

Cc1ccc(O)c(C(C)(C)C)c1
active: [1] 31.6 µM | [4] 34.3 µM | [6] 33.7 µM
inactive: [2] | [3] | [5]

CCCCCCCCCCCCCCCCCC(=O)OCC(CC)CCCC (centres undefined)
inactive: [1] | [2] | [3] | [4] | [5] | [6]

CC(=O)O[C@]1(C(C)=O)CC[C@H]2[C@@H]3C[C@H](C)C4=CC(=O)CC[C@]4(C)[C@H]3CC[C@@]21C
inactive: [1] | [2] | [3] | [4] | [5] | [6]

CCC(=O)OCc1ccccc1
inactive: [7] | [8] | [9] | [10] | [11] | [12] | [13] | [14] | [15] | [16] | [17] | [18]
